Read-out in assay [1]: Interleukin-8 (IL8), CXCL8 (gene 3576)
The assay can be described thus: BSK_BF4T_IL8: BioMAP Diversity Plus: BF4T Assay for Interleukin-8 (IL8) Biomarker Activity (AID 2284263). The settings on record: primary human bronchial epithelial cells with fibroblasts. Summed up: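 Human bronchial epithelial cells with dermal fibroblasts co-culture; IL-8 measured by ELISA 24 hours after dosing, fitted vs DMSO. Cytotoxicity tracked in parallel cultures by SRB total-protein staining.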

Read-out in assay [2]: Interleukin-1 alpha (IL1a), IL1A (gene 3552)
The assay can be described thus: BSK_BF4T_IL1a: BioMAP Diversity Plus: BF4T Assay for Interleukin-1 alpha (IL1a) Biomarker Activity (AID 2284264). Conditions: primary human bronchial epithelial cells with fibroblasts. The essentials:
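ELISA read-out of IL-1α from bronchial epithelial cell/dermal fibroblast co-cultures 24 h after compound addition. Increases scored against DMSO negative control. Cytotoxicity monitored by sulforhodamine B staining of parallel cultures.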

Read-out in assay [3]: Decorin, DCN (gene 1634)
The assay can be described thus: BSK_MyoF_Decorin: BioMAP Diversity Plus: MyoF Assay for Decorin Biomarker Activity (AID 2284265). The settings on record: primary human lung fibroblasts. Summed up: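 Human lung fibroblasts in the MyoF system were exposed to compound for 24 h, after which decorin was quantified by ELISA. Activity was fitted in the positive direction relative to DMSO negative control.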

Read-out in assay [4]: KRT18 (gene 3875)
The assay can be described thus: BSK_BF4T_Keratin818: BioMAP Diversity Plus: BF4T Assay for Keratin 818 Biomarker Activity (AID 2284266). The settings on record: primary human bronchial epithelial cells with fibroblasts. Summed up:
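Keratin 8/18 levels quantified by ELISA after 24 h chemical treatment of bronchial epithelial cell/dermal fibroblast co-cultures, fitted in positive direction relative to DMSO. Parallel SRB staining tracks overt cytotoxicity.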

Assay [5] can be described thus: BSK_MyoF_SRB: Viability Assessment in the BioMAP Diversity Plus: MyoF Assay (AID 2284267).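 Further: total protein by SRB absorbance in parallel cultures as cytotoxicity measure.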 The settings on record: primary human lung fibroblasts. The essentials: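 Lung fibroblast cultures, 24 h post-dose; fix 10% TCA, stain 0.1% SRB, read 560 nm. Signal = total protein as cytotoxicity measure; fitted relative to DMSO negative control.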
Read-out in assay [6]: Matrix Metallopeptidase 1 (MMP1), MMP1 (gene 4312)
The assay can be described thus: BSK_MyoF_MMP1: BioMAP Diversity Plus: MyoF Assay for Matrix Metallopeptidase 1 (MMP1) Biomarker Activity (AID 2284268). Conditions: primary human lung fibroblasts. The essentials: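 ELISA readout of MMP1 in primary human lung fibroblast cultures, 24 h post-dosing. Gain of signal versus DMSO vehicle control defines activity. Parallel SRB staining (0.1% after 10% TCA fixation, 560 nm) flags overt cytotoxicity.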

Read-out in assay [7]: TIMP metallopeptidase inhibitor 1 (TIMP1), TIMP1 (gene 7076)
The assay can be described thus: BSK_MyoF_TIMP1: BioMAP Diversity Plus: MyoF Assay for TIMP metallopeptidase inhibitor 1 (TIMP1) Biomarker Activity (AID 2284269). Conditions: primary human lung fibroblasts. Summed up: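 Fibroblasts from human lung are dosed with chemical, cultured 24 h, and assayed for TIMP-1 by ELISA. Increases over the DMSO baseline are scored, with SRB total-protein staining run in parallel for cytotoxicity.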

Read-out in assay [8]: Tissue plasminogen activator (tPA), PLAT (gene 5327)
The assay can be described thus: BSK_BF4T_tPA: BioMAP Diversity Plus: BF4T Assay for Tissue plasminogen activator (tPA) Biomarker Activity (AID 2284272). Conditions: primary human bronchial epithelial cells with fibroblasts. The essentials:
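tPA level quantified by ELISA at 24 h post-treatment in bronchial epithelial/dermal fibroblast co-cultures, gain of signal scored against DMSO baseline. Parallel cultures stained with 0.1% SRB (560 nm) to flag overt cytotoxicity.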

Read-out in assay [9]: Matrix Metallopeptidase 1 (MMP1), MMP1 (gene 4312)
The assay can be described thus: BSK_BF4T_MMP1: BioMAP Diversity Plus: BF4T Assay for Matrix Metallopeptidase 1 (MMP1) Biomarker Activity (AID 2284270). Conditions: primary human bronchial epithelial cells with fibroblasts. Summed up:
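MMP-1 quantified by ELISA in primary human bronchial epithelial/dermal fibroblast co-cultures, 24 hours post-dosing, with DMSO as baseline; parallel sulforhodamine B staining (560 nm) tracks overt cytotoxicity.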

Read-out in assay [10]: Matrix Metallopeptidase 3 (MMP3), MMP3 (gene 4314)
The assay can be described thus: BSK_BF4T_MMP3: BioMAP Diversity Plus: BF4T Assay for Matrix Metallopeptidase 3 (MMP3) Biomarker Activity (AID 2284271). The settings on record: primary human bronchial epithelial cells with fibroblasts. The essentials:
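MMP-3 level read by ELISA after 24 h chemical exposure of bronchial epithelial cell/dermal fibroblast co-cultures, fitted upward relative to DMSO. Parallel cultures stained with 0.1% SRB after TCA fixation gauge overt cytotoxicity.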

Values joined by “and” are separate entries in the source; they are usually repeats but may differ in a detail not shown here. Equal entries are not always repeated. The source holds several records for some structures; these can differ, active in one and inactive in another. Active and inactive are the calls of the source. How the source made its calls: active means hit-call score of the fitted dose curve at least 0.9, where 1 is the maximum; inactive means score below 0.9.

For `FC(F)(F)C(F)(F)C(F)(F)C(F)(F)C(F)(F)C(F)(F)CC[Si](Cl)(Cl)Cl`, the result in [1], in [2], in [3], in [4], in assay [5] and in [6] was inactive. Further, the result in assay [7] and in assay [8] was inactive.
With `NCC(F)(F)C(F)(F)C(F)(F)C(F)(F)C(F)(F)C(F)(F)F`, the result in [1], in assay [2], in assay [3], in [4], in assay [5] and in [6] was inactive. The outcome in assay [7] and in assay [8] was inactive.
Consider `OC(O)C(F)(F)C(F)(F)F`, for which the outcome in assay [1], in assay [2], in assay [3], in [4], in assay [5] and in [6] was inactive. Besides, the result in assay [7] and in assay [8] was inactive.
Take `NCC(F)(F)C(F)(F)C(F)(F)C(F)(F)C(F)(F)C(F)(F)C(F)(F)C(F)(F)F`: the result in assay [1], in assay [2], in [3], in assay [4], in assay [5] and in [6] was inactive. Besides, the outcome in [7] and in [8] was inactive.
For the compound `OCC(O)CC(F)(F)C(F)(F)C(F)(F)C(F)(F)C(F)(F)C(F)(F)C(F)(F)C(F)(F)F` (centres undefined), the outcome in [1], in assay [2], in assay [3], in assay [4], in assay [5] and in assay [6] was inactive. In addition, the outcome in assay [8] was inactive.
A word on the AC50: it is the concentration giving half of the maximal activity seen. With `C=CC(=O)OCC(F)(F)C(F)(F)C(F)(F)C(F)(F)C(F)(F)C(F)(F)C(F)(F)C(F)F`, the result in assay [1], in assay [2], in [3], in assay [4], in [5] and in assay [8] was inactive. Besides, the AC50 is 10.3 µM (active) in [3]; 39.7 µM (active) and 30 µM (active) in assay [6].
Regarding `C=CC(=O)OCC(F)(F)C(F)(F)C(F)(F)COC(=O)C=C`, the AC50 in assay [1] is 10.8 µM (active); in assay [2], 40.5 µM (active) and 41.3 µM (active); in [3], 12.2 µM (active) and 9.13 µM (active); in assay [4] it was 45.3 µM (active) and 51.1 µM (active); in [5], 10.6 µM (active); in [8] it was 8.12 µM (active). Also, the outcome in assay [1] and in assay [6] was inactive.
With `O=C(F)C1(F)C(F)(F)C(F)(F)C(F)(F)C(F)(F)C1(F)F`, the outcome in assay [1], in assay [2], in assay [3], in assay [4], in assay [5] and in assay [6] was inactive. Further, the outcome in assay [7] and in assay [8] was inactive.
As to `O=S(=O)(Cl)C(F)(F)C(F)(F)C(F)(F)C(F)(F)C(F)(F)C(F)(F)C(F)(F)C(F)(F)F`, the outcome in assay [1], in [2], in assay [3], in [4], in assay [5] and in assay [6] was inactive. The result in assay [7], in assay [9] and in [8] was inactive. Further, the concentration at half-maximal activity (AC50) in assay [2] was 46.3 µM (active); in assay [3], 22.3 µM (active); in assay [4] it was 48.5 µM (active); in assay [8], 23.2 µM (active).
For `O=S(=O)(O)CCC(F)(F)C(F)(F)C(F)(F)C(F)(F)C(F)(F)C(F)(F)C(F)(F)C(F)(F)F`, the outcome in assay [1], in assay [2], in assay [3], in [4], in assay [5] and in assay [6] was inactive. Further, the result in assay [10] and in [8] was inactive.
Take `C=C(C)C(=O)OCC(F)(F)C(F)(F)C(F)(F)C(F)F`: the outcome in [1], in [2], in assay [3], in assay [4], in [5] and in assay [6] was inactive. The result in assay [10] and in assay [8] was inactive.
As for `O=S(=O)(O)CCC(F)(F)C(F)(F)C(F)(F)C(F)(F)F`, the outcome in assay [1], in assay [2], in assay [3], in assay [4], in assay [5] and in [6] was inactive. Further, the outcome in assay [7], in assay [10] and in assay [8] was inactive.
Consider `O=C(Cl)C(F)(F)C(F)(F)C(F)(F)C(F)(F)C(F)(F)C(F)(F)F`, for which the result in assay [1], in assay [2], in assay [3], in [4], in assay [5] and in [6] was inactive. Besides, the result in assay [8] was inactive.
In the case of `CCN(CCO)S(=O)(=O)C(F)(F)C(F)(F)C(F)(F)C(F)(F)C(F)(F)C(F)(F)C(F)(F)C(F)(F)F`, the result in assay [1], in assay [2], in [3], in assay [4], in assay [9] and in assay [8] was inactive. The concentration at half-maximal activity (AC50) in [3] is 19.4 µM (active); in assay [5], 19.4 µM (active) and 23.3 µM (active); in [6], 7.69 µM (active) and 8.4 µM (active); in [8], 13.6 µM (active).
For `CO[Si](C)(CCC(F)(F)C(F)(F)C(F)(F)C(F)(F)C(F)(F)C(F)(F)F)OC`, the result in [1], in assay [2], in assay [3], in [4], in assay [5] and in assay [6] was inactive. In addition, the result in assay [7] and in assay [8] was inactive.
For the compound `OCC(F)(F)C(F)(F)C(F)(F)C(F)(F)C(F)(F)C(F)(F)CO`, the outcome in assay [1], in assay [2], in [3], in assay [4], in assay [5] and in assay [6] was inactive. In addition, the result in assay [9] and in [8] was inactive.

Source of the values: PubChem BioAssay (EPA / NIEHS).
